Data published in PubChem BioAssay AID1434 (Sanford-Burnham Center for Chemical Genomics, 2008).
The whole screen tested about 220,000 compounds, of which about 1,600 (0.73%) were called active.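 Rule for the calls: active = mean inhibition across duplicate retests at 20 µM reaching about 50% (limit read from the data); inactive = the rest, inconclusive results apart.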 The entries come from a sample that favours actives as a whole.

Molecular target: Runt-related transcription factor 1 (Homo sapiens) + Core-binding factor subunit beta (Homo sapiens) (UniProt Q01196+Q13951)
Sequence (Q01196 whole entry, looked up): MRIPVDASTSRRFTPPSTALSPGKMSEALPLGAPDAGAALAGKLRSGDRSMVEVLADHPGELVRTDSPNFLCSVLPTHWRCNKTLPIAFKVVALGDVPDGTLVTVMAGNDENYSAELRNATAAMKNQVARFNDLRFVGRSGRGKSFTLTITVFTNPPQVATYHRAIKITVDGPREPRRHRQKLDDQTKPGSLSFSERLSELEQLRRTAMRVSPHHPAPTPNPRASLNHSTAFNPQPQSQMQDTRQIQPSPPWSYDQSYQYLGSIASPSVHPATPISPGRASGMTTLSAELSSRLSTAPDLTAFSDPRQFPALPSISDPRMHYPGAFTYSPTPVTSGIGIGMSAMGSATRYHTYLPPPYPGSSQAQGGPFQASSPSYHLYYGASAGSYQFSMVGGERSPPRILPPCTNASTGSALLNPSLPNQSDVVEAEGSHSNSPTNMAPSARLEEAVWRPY
Sequence (Q13951 whole entry, looked up): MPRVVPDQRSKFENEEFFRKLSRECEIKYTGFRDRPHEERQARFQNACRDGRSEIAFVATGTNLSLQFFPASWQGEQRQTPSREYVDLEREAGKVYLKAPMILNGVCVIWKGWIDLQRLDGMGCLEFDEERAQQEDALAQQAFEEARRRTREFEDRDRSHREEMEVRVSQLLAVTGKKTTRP
Assay: inhibitors of RUNX1 Runt–CBFb-SMMHC binding, primary screen, biochemical, FRET, Cerulean-Runt, Venus-CBFb-SMMHC, uHTS (AID 1434);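 note: 0% = DMSO wells and 100% = wells with excess untagged CBFb-SMMHC; inhibitors lower the FRET ratio by blocking Runt binding to CBFb-SMMHC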
Conditions: Cerulean-Runt/Venus-CBFb-SMMHC FRET ratio 530/480, 1 h, at 20 µM, stronger effect = higher value

Compound	inhibition	inhibition (retest duplicate average) [%]
COc1cc(Cn2c(N)c(C(=O)NCc3ccco3)c3nc4ccccc4nc32)cc(OC)c1OC	34.2% (inactive)	
COc1cc(OC)cc(C2(C#N)CCN(C)CC2)c1	-1.4% (inactive)	
CCOC(=O)c1c(N)n(Cc2ccccc2)c2nc3ccccc3nc12	97.2% (active)	128
CCOC(=O)c1c(N)n(CCN2CCOCC2)c2nc3ccccc3nc12	69.9% (active)	73.1
CC/C(=N\NC(=O)c1ccccc1O)c1c(O)n(Cc2ccccc2)c(=O)[nH]c1=O	-0.6% (inactive)	
C/C=C/CC1(CC)C(=O)NC(=S)NC1=O	-3.2% (inactive)	
CC1(C)C(c2ccccc2)=NC(c2cccnc2)=[N+]1[O-]	-6.5% (inactive)	
CCOC(=O)C1(CCc2ccccc2)CCN(Cc2ccco2)CC1	-5.4% (inactive)	
CCOc1cccc(=NC2CCCCC2)c2c(C)[nH]c(C)c12	-11% (inactive)	
O=C(OCCN1CCOCC1)C1(c2ccccc2)CCCC1	-5.6% (inactive)	
